Out of some 360,000 compounds screened, about 7,500 (2.1%) were called active. Another 8% or so got no clear call; they are omitted. The call rests on the fitted dose curve; in most records, active means well fitted cell-killing curve with a large enough effect; inconclusive means small, poorly fitted or top-dose-only effect, or effect the other way, or another doubt; inactive means no such curve, though single readings can be large or run the other way. The entries come from a sample that favours actives as a whole.
test: qHTS for induction of synthetic lethality in tumor cells producing 2HG: qHTS for the HT-1080-IDH1KD cell line; conditions: HT-1080 IDH1 knockdown viability, ATP luminescence, 48 h; series mostly up to 46.1 µM; activity, negative = toxicity: at the top concentration;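 on activity, negative = toxicity: 0% = DMSO wells and -100% = cell-free medium wells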
How it was run: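 Cytotoxicity counter-line: IDH1KD HT-1080, 48 h, CellTiter-Glo. Curves classed by r2, magnitude and activity.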
Potency means the concentration at half of the fitted maximal effect.

Structure (SMILES) | Potency | activity, negative = toxicity
COCCNc1nc(NCc2ccc(NC(C)=O)cc2)c2sccc2n1 | – | 0% (inactive)
CCC(=O)Nc1ccc2nc(C)n(Cc3ccccc3Cl)c(=O)c2c1 | – | 0.259% (inactive)
C[C@@H]1CN([C@@H](C)CO)C(=O)CCCn2nncc2CO[C@H]1CN(C)Cc1ccc(C(F)(F)F)cc1 | – | 5.94% (inactive)
Cc1cc(C(=O)CCl)c(C)n1CC1COc2ccccc2O1 (centres undefined) | 14.6 µM (active) | –
Cc1c(C(=O)Nc2ccccn2)oc2ccc(Br)cc12 | – | 0.189% (inactive)
CS(=O)(=O)c1cccc(-c2ccc3nncn3c2)c1 | – | 14.8% (inactive)
COc1ccc(-c2nnc(-c3ccc4ccccc4c3)o2)cc1 | – | 14.4% (inactive)
Cc1noc(C)c1C(=O)N1CCC1(C)C(=O)NS(=O)(=O)c1ccc(C#N)cc1 (centres undefined) | – | 21.7% (inactive)
COc1ccc(/C=C(\C#N)c2c[nH]c3ccccc23)cc1 | 0.731 µM (active) | –
CCc1nc(C)cn1S(=O)(=O)c1cc([N+](=O)[O-])ccc1Cl | 3.26 µM (active) | –
COc1ccc(CS(=O)/C(Cl)=C(/Cl)C(=O)Nc2ccc(OC)nc2)cc1 (centres undefined) | 18.4 µM (active) | –
O=C(N/N=C/c1cccc(O)c1)c1cc2c(ccc3ccccc32)o1 | – | -9.35% (inactive)
COc1cccc(/C=N/NC(=O)c2[nH]nc3c2CCc2ccccc2-3)c1O | 3.66 µM (active) | –
COc1ccc(Nc2cc(Sc3ccc(OC)cc3)ncn2)cc1 | – | -20.5% (inactive)
CCOc1ccc(CCN2C(=O)C(=O)N([C@@H](Cc3ccc(O)cc3)CN3CCC[C@H]3CN3C(=O)C(=O)NC[C@@H]3CC(C)C)C[C@@H]2Cc2ccccc2)cc1 | – | 0.229% (inactive)
COc1ccc(-c2csc(Nc3ccc(O)cc3)n2)cc1 | 6.51 µM (active) | –
Cc1ccc(S(=O)(=O)N2CC[C@H]3[C@@H](C2)C(=O)C[C@@H](c2ccccc2)N3S(=O)(=O)c2ccc(C)cc2)cc1 | – | 0.768% (inactive)
Nc1nc2c(ncn2[C@@H]2O[C@H](CNCc3ccc(OCCCN4CCOCC4)cc3)[C@@H](O)[C@H]2O)c(=O)[nH]1 | – | 22.6% (inactive)
CCCCNC(=O)C1CCCNC1=O (centres undefined) | – | 5.05% (inactive)
CC(=O)NC1=NN(C(C)=O)C(C)(CCS(=O)(=O)c2ccc(Cl)c(Cl)c2)S1 (centres undefined) | – | 7.6% (inactive)
Cc1ccc(-c2cnc(C(O)c3cccc(C)c3C)[nH]2)cc1 (centres undefined) | – | 3.28% (inactive)
Cc1c(NC(=O)COC(=O)/C=C/c2cccc(F)c2)c(=O)n(-c2ccccc2)n1C | – | 0.173% (inactive)
COc1ccccc1CCNC(=O)C(=O)NCCC1CCCCN1S(=O)(=O)c1cccs1 (centres undefined) | – | -23.9% (inactive)
CC(=O)c1cc(CN2CCC(C(=O)Nc3cccc(-c4cscn4)c3)CC2)cs1 | – | -24.4% (inactive)
Cc1sc2nc(-c3ccccc3F)oc(=O)c2c1C | – | 0.555% (inactive)
CSc1ccc(CN2CCC2(C)C(=O)Nc2ccc(C)c(O)c2)cc1 (centres undefined) | – | 1.83% (inactive)
COC(=O)Cc1ccc(OCC(=O)Nc2ccc(OC(F)(F)F)cc2)cc1 | – | 4.71% (inactive)
COCC1CCCCN1C(=O)c1cc(COc2ccc(C)c(C)c2)on1 (centres undefined) | – | -3.35% (inactive)
C[C@H]1Cn2cnc(C(=O)N[C@@H](Cc3c[nH]c4ccccc34)C(=O)OC(C)(C)C)c2C(=O)N1 | – | 12.4% (inactive)

From PubChem BioAssay AID686971 (National Center for Advancing Translational Sciences (NCATS), 2013)
